Compounds with a hit are over-represented: about 1.6% of the library has one in this group of screens.
KCNQ2 pot: potentiators of rat KCNQ2 potassium channel; Potassium voltage-gated channel subfamily KQT member 2 (Rattus norvegicus), O88943; CHO-K1 KCNQ2, FluxOR thallium flux fluorescence; active compounds read high; B-score at 10 µM; hit rate 0.54% among 310,000;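 active means fluorescence ratio B-score at least 3 SD of library B-scores, with initial fluorescence B-score within 3 of them, cut at about 5.3 in these data; same plate scores as AID 2156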;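 further: B-score of peak minus minimum over baseline fluorescence ratio after K+ and Tl+ stimulus; positive B-score means potentiation of KCNQ2 with more thallium influx and brighter signal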
Target sequence (O88943 whole entry, looked up): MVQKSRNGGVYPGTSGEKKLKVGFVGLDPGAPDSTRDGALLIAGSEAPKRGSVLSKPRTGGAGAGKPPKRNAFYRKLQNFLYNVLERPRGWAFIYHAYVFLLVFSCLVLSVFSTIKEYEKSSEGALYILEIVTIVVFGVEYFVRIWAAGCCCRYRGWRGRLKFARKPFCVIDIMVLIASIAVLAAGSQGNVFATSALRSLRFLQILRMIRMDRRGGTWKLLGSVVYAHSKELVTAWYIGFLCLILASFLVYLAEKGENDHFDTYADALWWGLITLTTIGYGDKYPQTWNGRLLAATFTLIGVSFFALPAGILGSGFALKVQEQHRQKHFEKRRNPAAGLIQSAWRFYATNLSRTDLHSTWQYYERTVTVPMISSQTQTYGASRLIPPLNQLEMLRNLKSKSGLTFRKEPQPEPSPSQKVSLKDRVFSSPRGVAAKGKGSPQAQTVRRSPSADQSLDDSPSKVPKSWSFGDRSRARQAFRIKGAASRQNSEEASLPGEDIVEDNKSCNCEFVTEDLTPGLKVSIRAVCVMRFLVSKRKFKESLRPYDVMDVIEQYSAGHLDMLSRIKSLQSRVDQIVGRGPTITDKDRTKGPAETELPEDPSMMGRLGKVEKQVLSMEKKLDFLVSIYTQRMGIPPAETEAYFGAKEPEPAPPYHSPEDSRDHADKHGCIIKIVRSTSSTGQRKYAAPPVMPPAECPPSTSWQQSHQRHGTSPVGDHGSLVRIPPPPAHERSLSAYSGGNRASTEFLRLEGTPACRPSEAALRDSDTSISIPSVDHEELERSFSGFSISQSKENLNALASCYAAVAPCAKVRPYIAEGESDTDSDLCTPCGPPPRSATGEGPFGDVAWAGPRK
KCNQ2 block: rat KCNQ2 potassium channel inhibitors, primary screen, cell-based, CHO-K1, FluxOR thallium flux, B-score. Potassium voltage-gated channel subfamily KQT member 2 (Rattus norvegicus), O88943. 20 min; active compounds read low. B-score at 10 µM. hit rate 1.1% among 310,000. AID 2156, 2009;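 active means fluorescence ratio B-score at most minus 3 library SDs, with starting brightness B-score within 2 library SDs, cut at about -5.5 in these data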
Kir21 confirm: mouse Kir2.1 channel blockers, retest, confirmation, cell-based, FluxOR thallium flux, duplicate | Tl flux remaining, % of negative control (active compounds read low), % at 10 µM | hit rate 41% among 2,300 | shares compounds with KCNQ2 pot | AID 2032, 2009 | Kir2.1-expressing cells, FluxOR thallium flux fluorescence; active compounds read low;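 active means Primary-screen hit whose thallium flux fell at least 3 control SD below untreated wells in both duplicates, with normal baseline fluorescence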
HEK293 ctr: parental HEK293 activity in Kir2.1 inhibitor counter-screen. hit rate 19% among 2,300. parental HEK293 cells, FluxOR thallium flux fluorescence; 0% = unstimulated blank wells. FluxOR signal as % of negative control (100 = no effect), % at 10 µM. AID 2105. shares compounds with KCNQ2 pot;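 active means dye signal at least 3 control SD above or below untreated wells in both duplicates, raw fluorescence within 3, either direction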;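 further: percent is based on the flux ratio of peak minus minimum fluorescence over baseline F0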
CHO-K1 Tl ctr: nonspecific thallium flux increase in parental CHO-K1, confirmation, counter-screen for KCNQ2 potentiator project, cell-based, FluxOR thallium flux, duplicate. shares compounds with KCNQ2 pot. parental CHO-K1 cells, FluxOR thallium flux fluorescence; zero = vehicle mean+3SD, 100% = vehicle-minus-blank window. activity increase over 3SD of controls, % at 10 µM. hit rate 43% among 1,200. AID 2282, 2010;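 active means signal rise of at least 3 SD above the untreated control mean, in both duplicate wells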;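 further: counter screen of KCNQ2 potentiator hits so any rise reflects channel-independent effects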
KCNQ1 pot spec: human KCNQ1 channel potentiation off-target, confirmation, selectivity assay for KCNQ2 potentiator project, cell-based, CHO, FluxOR thallium flux; shares compounds with KCNQ2 pot; CHO KCNQ1 stable, FluxOR thallium flux fluorescence; beyond 3SD, as % of vehicle-control signal; activation over 3SD threshold, % at 10 µM; hit rate 28% among 1,200; AID 2283, 2010;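 active means fluorescence ratio rise of at least 3 SD of vehicle wells above their mean, in both replicate wells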
KCNQ2 pot conf: rat KCNQ2 channel potentiators, confirmation, cell-based, CHO, FluxOR thallium flux, duplicate; shares compounds with KCNQ2 pot; hit rate 68% among 1,200; potentiation, less the hit threshold, % at 10 µM; AID 2287, 2010; CHO-KCNQ2 cells, FluxOR thallium flux fluorescence;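 active means fluorescence ratio rising 3 SD or more over the vehicle control mean in both replicates, plus primary screen hit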;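 further: peak minus minimum thallium fluorescence divided by baseline after K/Tl stimulus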
Kir21 spec: mouse Kir2.1 channel activation off-target, confirmation, selectivity assay for KCNQ2 potentiator project, cell-based, HEK293, FluxOR thallium flux | shares compounds with KCNQ2 pot | AID 2345, 2010 | activity over 3SD threshold, % at 10 µM | hit rate 2% among 1,200 | HEK293 Kir2.1, FluxOR thallium flux fluorescence;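 active means fluorescence ratio rise of at least 3 SD above the vehicle-control mean, seen in both replicates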
KCNQ2 W236L MoA: potentiators of retigabine-insensitive KCNQ2 W236L, mechanism study for KCNQ2 potentiator project, cell-based, rat KCNQ2 W236L, CHO, automated patch clamp | automated patch clamp current | hit rate 10% among 940 | current increase over 3SD of negative controls (%), active compounds read high, % at 25 µM | shares compounds with KCNQ2 pot | AID 2558, 2010;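 active means current increase at least 3 SD of the untreated controls above them in both duplicate recordings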
Each line names hits and unclear results; the compound was inactive in the other large screens (follow-up assays come after a bar, where shown).

O=C(CSc1ccc(Br)cc1)NCC(c1cccs1)N1CCOCC1 (centres undefined)	KCNQ2 pot 6.81 | CHO-K1 Tl ctr inactive | KCNQ1 pot spec inactive | KCNQ2 pot conf 7.9 | Kir21 spec inactive | KCNQ2 W236L MoA inactive
CCC/C=N/NC(=O)c1ccccc1O	none (no result: KCNQ2 pot)
N=c1n(CCN2CCCCC2)c2ccccc2n1CC(O)c1cccc(Br)c1 (centres undefined)	none (no result: KCNQ2 pot) | Kir21 confirm 40% | HEK293 ctr inactive
COc1ccccc1/C=C/C(=O)c1c2c(c(C)[nH]c1=O)CCCC2	none
COc1ccc(OC)c(C(C)NC(=O)Nc2ccccc2)c1 (centres undefined)	KCNQ2 pot 9.56 | CHO-K1 Tl ctr inactive | KCNQ1 pot spec inactive | KCNQ2 pot conf 32.6 | Kir21 spec inactive | KCNQ2 W236L MoA inactive
Cc1ccc(CC(CC(=O)O)C(=O)NCc2ccccc2)cc1 (centres undefined)	none (no result: KCNQ2 pot)
CC(C)=CCc1cc([C@@H]2COc3c(ccc4c3C=CC(C)(C)O4)C2)c(O)cc1O	KCNQ2 pot 6.01 | Kir21 confirm inactive | HEK293 ctr inactive | CHO-K1 Tl ctr inactive | KCNQ1 pot spec inactive | KCNQ2 pot conf inactive | Kir21 spec inactive
COc1ccc(OC)c(N2C(=O)c3cccnc3C2=O)c1	none
O=C(c1ccco1)N1CCN(C(=O)c2ccc(CS(=O)c3ccc(Cl)cc3)o2)CC1 (centres undefined)	none
Cc1onc(-c2ccccc2Cl)c1C(=O)NCc1ccc(F)cc1	none
NC(=O)C1CCN(CC(=O)NC2CCCc3ccccc32)CC1 (centres undefined)	none
Cc1cccc(CC(=O)NCC2CCCCC2)c1	KCNQ2 pot 9.4 | Kir21 confirm inactive | HEK293 ctr inactive | CHO-K1 Tl ctr 39 | KCNQ1 pot spec inactive | KCNQ2 pot conf 28 | Kir21 spec inactive | KCNQ2 W236L MoA inactive
COC(=O)c1cccc(-n2c(=O)n(Cc3ccccc3)c(=O)c3[nH]cnc32)c1C	none (no result: KCNQ2 pot)
Cc1ccc(C)c(S(=O)(=O)N2CC(=O)N(CCc3ccccc3)C(=O)C2)c1	none (no result: KCNQ2 pot)
c1ccc2c(c1)ncn2-c1ncnc2sc3c(c12)CCCC3	none
Cn1c(Cc2cccs2)nnc1SCC(=O)Nc1ccc(C(N)=O)cc1	none (no result: KCNQ2 pot)
O=C(NCc1cccs1)c1cc(S(=O)(=O)N2CCOCC2)c(Cl)cc1Cl	none
CCn1c(SCc2cccc(C)c2)nnc1-c1ccccc1	none (no result: KCNQ2 pot) | Kir21 confirm 57% | HEK293 ctr inactive
O=C(O)C1C2C=CC(C2)C1C(=O)NCc1cccs1 (centres undefined)	none
CC(=O)Nc1cccc(NC(=O)c2csc(C)c2)c1	none
COc1ccc(CN2CCn3nc(C(=O)NC4CC4)cc3C2=O)cc1	none (no result: KCNQ2 pot)
O=C(Cc1ccccc1F)Nc1ccc2c(c1)CCC2	none
CC(C)CC(=O)Nc1ccc(C(=O)COC(=O)C2=COCCO2)cc1	none (no result: KCNQ2 pot)
